A short description of test [1]: yeast TOR pathway RPL19A-GFP modulators, primary screen, cell-based, S. cerevisiae, multiplex flow cytometry (AID 1862; in the data active = percent of DMSO control GFP below about 86%;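 also: lower values mimic rapamycin by blocking the RPL19A rise seen in DMSO cells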). Particulars: S. cerevisiae RPL19A-GFP strain, flow cytometry fluorescence, 3 h; at 10 µM; stronger effect = lower value. A general note: A flow cytometer gives signals particle by particle.
Test [2] in a line: modulators of MEP2-GFP levels in yeast, primary screen, S. cerevisiae, multiplex flow cytometry (AID 1867;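 active = GFP response, as percent of the DMSO control, above the screen-wide mean plus 3 SD, about 139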;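 also: median GFP channel fluorescence of barcode-gated MEP2-GFP cells measured by flow cytometry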). Particulars: S. cerevisiae MEP2-GFP strain, 3 h, at 10 µM, stronger effect = higher value, 100% means same as DMSO wells.
A short description of test [3]: modulators of CIT2-GFP expression in yeast, primary screen, S. cerevisiae, GFP fusion, multiplex flow cytometry (AID 1870;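 active = percent response above a set limit, the screen-wide mean plus 3 SD, cut at about 130% in these data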;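 also: barcoded CIT2-GFP strain pooled with four other GFP strains with rapamycin as positive control; median GFP fluorescence per well over plate mean of DMSO wells so 100% = DMSO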). Particulars: 3 h, at 10 µM, stronger effect = higher value.
The nature of test [4]: modulators of LAP4-GFP expression in yeast, primary screen, S. cerevisiae, multiplex flow cytometry (AID 1873;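 active = GFP signal, as percent of the solvent control, above the screen mean plus 3 SD, about 149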). Conditions: 3 h, at 10 µM, stronger effect = higher value.
The nature of test [5]: modulators of AGP1-GFP expression in yeast TOR pathway, primary screen, cell-based, multiplex flow cytometry, S. cerevisiae (AID 1887;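 active = GFP signal above the screen-wide mean plus 3 SD, that is over about 124.5% of the solvent control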;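 also: AGP1-GFP fusion strain of S. cerevisiae within a five-strain barcoded multiplex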). Conditions: 3 h, at 10 µM, stronger effect = higher value.
A short description of test [6]: inhibitors of CD8+ T cell-vesicle binding, pilot screen, LFA-1/ICAM-1 modulator project, MLPCN validation set, flow cytometry (AID 2523;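 active = response below a set limit, under 55% cells CD8-positive and vesicle-bound, and CD8 cells' 90th-percentile brightness under 279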;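 as to vesicle binding response: mean PE anti-B7-1 fluorescence of CD8+ cells relative to row control; 100% = QL9-loaded vesicles with DMSO vehicle in the same plate row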). Conditions: 2C mouse CD8+ T cells, at 7 µM, stronger effect = lower value; double positive events: measured here: CD8+/vesicle+ event percentage.
The target of test [7] is Integrin beta-1 (Homo sapiens) + Integrin alpha-4 (Homo sapiens) (UniProt P13612+P05556). Nature of the test: inhibition of HUTS-21 binding to VLA-4, pilot screen, VLA-4 allosteric modulator project, U937 cells, HUTS-21 mAb, flow cytometry, validation set (AID 2674;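 active = inhibition above 50%, about 3 SD of the validation set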;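 also: antibody binding induced by the VLA-4 ligand LDV present at three times its Kd; 0% = LDV ligand with antibody and no compound and 100% = antibody without LDV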). Particulars: HUTS-21 LIBS mAb binding, at 6.7 µM, stronger effect = higher value, binding induced by LDV ligand.
Chain of Integrin beta-1 (Homo sapiens) + Integrin alpha-4 (Homo sapiens) (P05556 whole entry, looked up): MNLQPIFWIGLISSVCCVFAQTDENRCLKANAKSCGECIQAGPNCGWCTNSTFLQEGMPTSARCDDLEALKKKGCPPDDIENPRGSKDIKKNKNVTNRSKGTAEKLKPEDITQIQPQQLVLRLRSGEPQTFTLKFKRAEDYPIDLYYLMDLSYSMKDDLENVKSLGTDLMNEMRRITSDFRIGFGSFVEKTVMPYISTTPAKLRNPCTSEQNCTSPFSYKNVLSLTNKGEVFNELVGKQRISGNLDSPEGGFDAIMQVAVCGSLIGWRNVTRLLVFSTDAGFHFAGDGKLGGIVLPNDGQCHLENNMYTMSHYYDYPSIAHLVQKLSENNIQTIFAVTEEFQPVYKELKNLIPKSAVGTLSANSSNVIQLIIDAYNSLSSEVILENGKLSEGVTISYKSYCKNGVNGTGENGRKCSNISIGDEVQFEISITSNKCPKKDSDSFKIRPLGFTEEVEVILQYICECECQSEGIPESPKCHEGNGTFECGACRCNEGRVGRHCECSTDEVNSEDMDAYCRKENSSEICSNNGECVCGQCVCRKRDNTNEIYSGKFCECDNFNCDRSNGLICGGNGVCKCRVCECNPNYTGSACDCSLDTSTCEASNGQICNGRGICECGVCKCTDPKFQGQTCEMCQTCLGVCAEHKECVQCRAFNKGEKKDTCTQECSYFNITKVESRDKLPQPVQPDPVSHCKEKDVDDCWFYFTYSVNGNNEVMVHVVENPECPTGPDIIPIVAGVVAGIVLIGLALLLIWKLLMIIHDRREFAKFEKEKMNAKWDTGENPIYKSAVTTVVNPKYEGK
Chain of Integrin beta-1 (Homo sapiens) + Integrin alpha-4 (Homo sapiens) (P13612 whole entry, looked up): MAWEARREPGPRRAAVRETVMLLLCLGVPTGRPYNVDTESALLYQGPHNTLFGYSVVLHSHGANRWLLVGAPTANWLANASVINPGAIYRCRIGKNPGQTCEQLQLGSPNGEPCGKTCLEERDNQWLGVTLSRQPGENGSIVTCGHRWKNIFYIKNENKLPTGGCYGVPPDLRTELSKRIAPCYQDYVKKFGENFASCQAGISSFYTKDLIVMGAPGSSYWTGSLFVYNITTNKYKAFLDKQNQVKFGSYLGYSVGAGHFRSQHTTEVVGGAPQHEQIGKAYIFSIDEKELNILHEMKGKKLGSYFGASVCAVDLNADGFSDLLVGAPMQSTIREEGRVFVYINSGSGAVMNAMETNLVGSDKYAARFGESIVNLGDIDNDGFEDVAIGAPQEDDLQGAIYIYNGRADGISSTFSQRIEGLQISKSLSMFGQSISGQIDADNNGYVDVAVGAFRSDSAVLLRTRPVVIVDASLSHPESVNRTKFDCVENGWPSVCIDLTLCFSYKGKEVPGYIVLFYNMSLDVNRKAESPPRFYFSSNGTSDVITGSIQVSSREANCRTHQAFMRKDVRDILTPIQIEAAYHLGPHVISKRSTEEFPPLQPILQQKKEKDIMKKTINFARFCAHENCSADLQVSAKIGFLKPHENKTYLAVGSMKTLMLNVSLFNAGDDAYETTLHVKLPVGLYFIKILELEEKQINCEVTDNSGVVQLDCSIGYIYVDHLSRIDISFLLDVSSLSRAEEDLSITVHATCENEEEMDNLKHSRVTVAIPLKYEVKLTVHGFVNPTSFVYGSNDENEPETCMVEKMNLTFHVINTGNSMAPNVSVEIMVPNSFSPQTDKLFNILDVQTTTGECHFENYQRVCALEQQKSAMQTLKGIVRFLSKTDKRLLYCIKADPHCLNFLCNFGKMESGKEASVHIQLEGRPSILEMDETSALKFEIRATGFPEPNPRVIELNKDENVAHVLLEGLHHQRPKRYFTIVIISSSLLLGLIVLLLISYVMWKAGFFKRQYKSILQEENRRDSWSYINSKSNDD
The nature of test [8]: superoxide lowering in aged yeast cells, pilot screen, validation compound set (AID 2706;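 active = superoxide response below 65% of plate, a cut near 3 SD across the whole screen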;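 also: yeast exposed to compound for one week at 30 degrees C before staining; 100% = mean of all compound wells on the same plate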). Particulars: S. cerevisiae aging, superoxide DHE fluorescence; at 10 µM; stronger effect = lower value.
Test [9] addresses Beta-adrenergic receptor kinase 1 (Homo sapiens) (UniProt P25098). Nature of the test: GRK2 binders displacing RNA aptamer, biochemical, validation, human GRK2, bead flow cytometry (AID 488806;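 active = aptamer binding inhibition above 30%, about 3 SD of noise from non-fluorescent compounds; inactive = inhibition at or below 30%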). Conditions: bead-bound GRK2, FAM-aptamer displacement, at 10 µM, stronger effect = higher value.
Test [10] concerns the target Beta-2 adrenergic receptor (Homo sapiens) (UniProt P07550). In words: beta2AR agonists driving receptor internalization, pilot screen, cell-based, FAP fluorogen, flow cytometry, validation set (AID 504459;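 active = percent response above 42, roughly 3 SD of non-fluorescent test compounds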;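 also: agonist-driven loss of surface beta2AR via internalization measured by FAP dye flow cytometry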). Particulars: Am2.2-beta2AR cells, FAP surface receptor flow cytometry; at 10 µM; stronger effect = higher value.
The target in test [11] is AP-2 complex subunit beta (Homo sapiens) (UniProt P63010). Nature of the test: inhibitors of arrestin peptide binding to AP2, pilot screen, biochemical, validation set, GST-AP2 beads, flow cytometry (AID 504541).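 Also: AP2 carries R879A mutation and is captured from E. coli lysate; bead-bound FITC arrestin peptide fluorescence measuring arrestin peptide binding to AP2; 0% = DMSO wells and 100% = excess unlabeled arrestin peptide control.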 Particulars: FITC arrestin peptide, at 10 µM, stronger effect = higher value, AP2 beta2 appendage fragment, R879A mutant.
Chain of AP-2 complex subunit beta (Homo sapiens) (P63010 whole entry, looked up, the tested form may be a part, one chain of several): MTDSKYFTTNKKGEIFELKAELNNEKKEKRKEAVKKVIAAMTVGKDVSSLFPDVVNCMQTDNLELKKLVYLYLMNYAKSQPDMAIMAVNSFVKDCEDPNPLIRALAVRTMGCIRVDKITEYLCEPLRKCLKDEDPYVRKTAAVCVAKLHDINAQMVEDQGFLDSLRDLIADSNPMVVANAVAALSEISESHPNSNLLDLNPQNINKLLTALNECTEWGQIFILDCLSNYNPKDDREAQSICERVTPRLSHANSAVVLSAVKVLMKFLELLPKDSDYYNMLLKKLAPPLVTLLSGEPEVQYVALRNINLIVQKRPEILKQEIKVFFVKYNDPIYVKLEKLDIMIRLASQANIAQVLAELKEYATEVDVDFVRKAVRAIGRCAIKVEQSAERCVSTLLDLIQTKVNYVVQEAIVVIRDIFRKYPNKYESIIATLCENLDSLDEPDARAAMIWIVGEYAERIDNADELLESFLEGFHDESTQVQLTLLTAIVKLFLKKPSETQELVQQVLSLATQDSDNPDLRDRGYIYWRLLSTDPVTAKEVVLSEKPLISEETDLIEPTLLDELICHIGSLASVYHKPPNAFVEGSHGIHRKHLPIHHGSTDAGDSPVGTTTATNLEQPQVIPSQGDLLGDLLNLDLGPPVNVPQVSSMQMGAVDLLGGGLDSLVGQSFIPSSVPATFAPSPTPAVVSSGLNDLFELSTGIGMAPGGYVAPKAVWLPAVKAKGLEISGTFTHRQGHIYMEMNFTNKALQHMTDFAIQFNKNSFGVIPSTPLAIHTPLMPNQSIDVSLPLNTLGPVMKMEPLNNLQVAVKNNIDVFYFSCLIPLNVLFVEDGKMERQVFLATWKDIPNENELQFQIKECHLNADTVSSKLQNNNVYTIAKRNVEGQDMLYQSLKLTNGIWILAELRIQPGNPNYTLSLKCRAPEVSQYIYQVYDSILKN
Test [12] is described as follows: yeast V-ATPase proton transport modulators, S. cerevisiae, pHLuorin, HTS validation (AID 504600; in the data active = response above about 15%;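 also: plate controls were DMSO for no effect and reference compound for full effect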). Conditions: S. cerevisiae pHLuorin cytosolic pH, at 10 µM, stronger effect = higher value.
Test [13] deals with anti-desmoglein-3 scFv antibody binding to human DSG3. In words: inhibitors of anti-DSG3 scFv binding to DSG3, pilot screen, biochemical, validation compound set, bead-based, flow cytometry (AID 588368;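 active = binding below the plate cutoff, the plate median minus 3 SD, with a reading above zero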;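 also: signal is the median channel fluorescence of bead-bound GFP antibody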). Conditions: Protein G beads, DSG3-Fc, scFv-GFP binding, at 10 µM, stronger effect = lower value.
Test [14] can be described thus: inhibitors of fungal efflux pumps CDR1, CDR2, MDR1, pilot screen, validation compound set, multiplex, phenotypic (AID 588506;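 active = efflux inhibition above 0.42, the validation set average plus 4 SD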;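 also: Nile Red retained in cells so higher fluorescence means more efflux inhibition; 0 = negative control wells and 1 = enniatin B 25 µM full block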). Particulars: S. cerevisiae pump-expressing triplex, Nile Red efflux flow cytometry; at 10 µM; stronger effect = higher value; the pumps come from Candida albicans.
The target in test [15] is ATP-binding cassette sub-family B member 6 (Homo sapiens) (UniProt Q9NP58). Nature of the test: ABCB6 transporter inhibitors, pilot screen, K562-ABCB6 cells, flow cytometry, validation set (AID 588550;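 active = inhibition above the screen-wide mean plus 3 SD, about 51%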;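 also: 0% = DMSO wells and 100% = benzethonium chloride 70 µM positive control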). Particulars: K562-ABCB6 porphyrin accumulation, 1 h, at 10 µM, stronger effect = higher value.
Chain of ATP-binding cassette sub-family B member 6 (Homo sapiens) (Q9NP58 whole entry, looked up): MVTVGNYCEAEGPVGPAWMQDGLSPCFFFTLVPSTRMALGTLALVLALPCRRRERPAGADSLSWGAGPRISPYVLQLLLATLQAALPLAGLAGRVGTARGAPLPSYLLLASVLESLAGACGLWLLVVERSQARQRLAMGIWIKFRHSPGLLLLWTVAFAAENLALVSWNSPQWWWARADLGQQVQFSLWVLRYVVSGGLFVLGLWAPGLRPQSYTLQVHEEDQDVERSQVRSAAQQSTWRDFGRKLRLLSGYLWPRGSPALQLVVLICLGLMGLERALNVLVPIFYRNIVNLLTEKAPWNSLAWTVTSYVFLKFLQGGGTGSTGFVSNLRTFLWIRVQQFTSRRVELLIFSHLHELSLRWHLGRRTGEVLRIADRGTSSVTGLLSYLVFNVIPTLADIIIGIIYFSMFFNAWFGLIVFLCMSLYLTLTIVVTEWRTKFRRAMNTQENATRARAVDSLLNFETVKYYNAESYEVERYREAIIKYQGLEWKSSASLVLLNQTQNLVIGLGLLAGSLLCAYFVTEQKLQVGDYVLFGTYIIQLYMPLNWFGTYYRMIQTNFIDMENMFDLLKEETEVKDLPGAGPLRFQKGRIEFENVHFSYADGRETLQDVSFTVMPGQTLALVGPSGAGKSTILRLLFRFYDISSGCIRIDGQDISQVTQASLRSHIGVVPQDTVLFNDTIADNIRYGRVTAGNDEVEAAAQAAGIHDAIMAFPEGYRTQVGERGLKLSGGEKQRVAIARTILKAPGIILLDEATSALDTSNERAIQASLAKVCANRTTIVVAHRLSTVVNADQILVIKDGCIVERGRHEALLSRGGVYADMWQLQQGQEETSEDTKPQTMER
Test [16] can be described thus: promoters of myeloid differentiation in arrested cells, primary screen, cell-based, GFP/MAC1 double positive, flow cytometry, validation set (AID 588685;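 active = differentiation response of at least 50%, scaled between solvent and reference control, from cells with both markers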;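 also: compound exposure lasts four days before antibody staining and flow analysis; 0% = DMSO wells and 100% = 5 µM fulvestrant positive control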). Particulars: ER-HoxA9 marrow cells, stronger effect = higher value, normalized: vehicle 0, fulvestrant 100.

Records with an inconclusive call do not appear. The source made the active and inactive calls.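 The calls were made as follows, unless noted: active = inhibition above 54%, about 3 SD of non-fluorescent compounds; inactive = the rest.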

These results are taken from PubChem BioAssay.

Chain of Beta-2 adrenergic receptor (Homo sapiens) (P07550 whole entry, looked up): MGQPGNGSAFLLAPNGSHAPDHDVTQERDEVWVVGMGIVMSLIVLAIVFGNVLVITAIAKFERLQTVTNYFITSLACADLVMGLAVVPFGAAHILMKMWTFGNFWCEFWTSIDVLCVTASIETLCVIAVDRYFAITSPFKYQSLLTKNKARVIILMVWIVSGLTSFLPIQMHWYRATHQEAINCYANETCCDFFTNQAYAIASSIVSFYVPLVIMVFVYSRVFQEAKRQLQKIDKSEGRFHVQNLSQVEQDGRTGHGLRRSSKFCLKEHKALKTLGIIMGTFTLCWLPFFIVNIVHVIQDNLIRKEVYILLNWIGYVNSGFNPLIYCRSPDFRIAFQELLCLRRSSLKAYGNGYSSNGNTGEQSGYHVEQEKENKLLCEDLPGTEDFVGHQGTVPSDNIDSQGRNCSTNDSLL
Chain of Beta-adrenergic receptor kinase 1 (Homo sapiens) (P25098 whole entry, looked up): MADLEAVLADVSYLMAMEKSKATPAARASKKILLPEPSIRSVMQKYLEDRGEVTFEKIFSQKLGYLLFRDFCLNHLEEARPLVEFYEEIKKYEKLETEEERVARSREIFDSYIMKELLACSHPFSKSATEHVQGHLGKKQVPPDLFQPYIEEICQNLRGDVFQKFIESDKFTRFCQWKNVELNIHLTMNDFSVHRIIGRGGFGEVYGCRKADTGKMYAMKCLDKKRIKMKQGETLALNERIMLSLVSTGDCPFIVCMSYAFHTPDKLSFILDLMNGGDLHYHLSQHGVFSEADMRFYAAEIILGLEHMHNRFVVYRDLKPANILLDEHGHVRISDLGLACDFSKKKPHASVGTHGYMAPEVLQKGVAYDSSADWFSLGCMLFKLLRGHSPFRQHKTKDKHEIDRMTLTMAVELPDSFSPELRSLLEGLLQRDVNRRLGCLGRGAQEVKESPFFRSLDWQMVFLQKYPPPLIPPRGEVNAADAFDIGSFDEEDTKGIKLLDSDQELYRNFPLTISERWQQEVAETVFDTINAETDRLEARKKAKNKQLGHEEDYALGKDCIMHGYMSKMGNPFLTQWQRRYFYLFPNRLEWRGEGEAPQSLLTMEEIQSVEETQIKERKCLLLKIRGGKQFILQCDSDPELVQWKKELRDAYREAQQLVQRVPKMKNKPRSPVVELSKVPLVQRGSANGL

Consider `CCN1C(=O)C(CC(=O)Nc2ccc(F)cc2)N(Cc2ccco2)C1=S` (stereo not given), for which, in [1], the percent of DMSO control GFP was 99% (inactive). Further, the GFP response vs DMSO was 102% (inactive) in [2] and 106% (inactive) in test [4]. Moreover, the percent response of DMSO control in test [3] is 95.1% (inactive). In addition, in test [5], the GFP response, % of DMSO was 114% (inactive). In [6], the double positive events is 62.4%. Besides, the vesicle binding response in [6] is 194% (inactive). In addition, the inhibition in test [7] is 15.1% (inactive); in [11] it was -8.85% (inactive); in test [15], 7% (inactive). For the same molecule, the superoxide response (% of plate) in test [8] is 107% (inactive). Besides, the aptamer binding inhibition in [9] is 5% (inactive). The response in test [10] was -17.8% (inactive); in test [12] it was 1.67% (inactive). In addition, the binding (% of control) in [13] was 99.9% (inactive). Besides, the efflux inhibition (fraction of control) in test [14] was -0.04 (inactive). In addition, the differentiation response in test [16] was 18.7% (inactive).
Regarding `COc1ccc(C(=O)Nc2ncc3c(n2)CC(C)CC3=O)cc1` (stereo not given), the percent of DMSO control GFP in [1] is 98% (inactive). Besides, the GFP response vs DMSO in [2] is 105% (inactive); in test [4], 110% (inactive). Moreover, the percent response of DMSO control in test [3] is 105% (inactive). Moreover, the GFP response, % of DMSO in [5] is 104% (inactive). Further, in [6], the double positive events is 48.3%. In addition, the vesicle binding response in [6] was 83.7% (inactive). The inhibition in test [7] is -12.7% (inactive); in [11], 61.9% (active); in [15], 15% (inactive). Further, in [8], the superoxide response (% of plate) is 99.5% (inactive). Further, the aptamer binding inhibition in [9] was -2% (inactive). Further, the figures for the response in test [10] and in test [12] were 2.81% (inactive) and -6.31% (inactive), respectively. Besides, the binding (% of control) in [13] was 95.3% (inactive). In [14], the efflux inhibition (fraction of control) is 0.01 (inactive). In test [16], the differentiation response was -7.2% (inactive).
As to `CC(=O)OCC(=O)[C@@]1(O)CC[C@H]2[C@@H]3CCC4=CC(=O)C=C[C@]4(C)[C@H]3[C@@H](O)C[C@@]21C`, the percent of DMSO control GFP in test [1] was 90.2% (inactive). Also, the GFP response vs DMSO in [2] is 132% (inactive); in [4], 101% (inactive). Also, in [3], the percent response of DMSO control is 99.2% (inactive). For the same molecule, the GFP response, % of DMSO in test [5] was 103% (inactive). This molecule also displayed a double positive events in test [6] of 66.4%. Besides, in test [6], the vesicle binding response is 161% (inactive). Besides, the values for the inhibition in [7], in test [11] and in test [15] were 9.37% (inactive), 8.75% (inactive) and 9% (inactive), respectively. Moreover, the superoxide response (% of plate) in test [8] is 97% (inactive). In test [9], the aptamer binding inhibition was 1% (inactive). Further, the response in test [10] is 4% (inactive); in test [12] it was -0.94% (inactive). The binding (% of control) in test [13] was 98.1% (inactive). The efflux inhibition (fraction of control) in test [14] was -0.09 (inactive). Also, the differentiation response in test [16] was 5.73% (inactive).
On to `COc1ccc(CN(CCC(c2ccccc2)c2ccc(OC(C)C)cc2)C(=O)CCl)cc1OC` (stereo not given), for which, in test [1], the percent of DMSO control GFP was 101% (inactive). In addition, the figures for the GFP response vs DMSO in [2] and in test [4] were 98.3% (inactive) and 98% (inactive), respectively. In addition, the percent response of DMSO control in test [3] is 107% (inactive). The GFP response, % of DMSO in test [5] was 99.7% (inactive). This molecule registered a double positive events in [6] of 65.9%. Also, the vesicle binding response in test [6] is 249% (inactive). Also, the inhibition in test [7] is -3.57% (inactive); in [11], -14.7% (inactive); in test [15] it was 6% (inactive). Also, the superoxide response (% of plate) in test [8] was 94.5% (inactive). In addition, the aptamer binding inhibition in test [9] was 4% (inactive). The results for the response in test [10] and in test [12] were -6.05% (inactive) and 0.92% (inactive), respectively. Moreover, the binding (% of control) in test [13] is 93% (inactive). In addition, the efflux inhibition (fraction of control) in [14] was -0.2 (inactive). In addition, the differentiation response in test [16] is 13.9% (inactive).
On to `C=CCNC(=O)c1ccc(-c2cccc([N+](=O)[O-])c2)o1`, for which the percent of DMSO control GFP in test [1] was 98.8% (inactive). The GFP response vs DMSO in test [2] is 101% (inactive); in [4], 107% (inactive). The percent response of DMSO control in [3] is 91.7% (inactive). Also, the GFP response, % of DMSO in test [5] was 95.1% (inactive). For the same molecule, the double positive events in [6] was determined as 52.6%. For the same molecule, the vesicle binding response in test [6] was 773% (inactive). Further, the results for the inhibition in test [7], in [11] and in [15] were 6.85% (inactive), -25% (inactive) and 4% (inactive), respectively. In addition, in test [8], the superoxide response (% of plate) is 101% (inactive). Besides, the aptamer binding inhibition in [9] was 3% (inactive). Further, the response in test [10] is 9.11% (inactive); in test [12], -0.55% (inactive). For the same molecule, the binding (% of control) in test [13] is 101% (inactive). In addition, the efflux inhibition (fraction of control) in [14] was -0.34 (inactive). Moreover, the differentiation response in test [16] was 6.49% (inactive).

A word on the inhibition: it is the change of the read-out against control, counted positive when it falls.
